In all, about 52,000 compounds went through this assay and about 4,300 (8.3%) were called active. The sample holds actives, similar compounds and a random draw of the others, so the mix is not that of the screen. No stated cut-off is given here; in the data, active means survival mostly below about 52% (no sharp cut-off); inactive means mostly above about 56%.
What follows are molecules tested on DeltatarO mutant (assay: growth inhibition of S. aureus wild type versus tarO mutant, primary screen, teichoic acid synthesis inhibitors, RN4220, OD600 (AID 463173)). Details: OD600, 18 h, active compounds read low, screened at 18.75 µg/mL (by protocol).

Compound	survival
Cc1cn2c(=O)cc(COC(=O)c3cccc(NC(=O)c4ccccc4Cl)c3)nc2s1	102% (inactive)
Cc1ccc2nc(-c3ccc(Cl)c(NC(=O)c4cccc([N+](=O)[O-])c4C)c3)oc2c1	126% (inactive)
Cc1ccc(S(=O)(=O)c2cn(CC(=O)Nc3ccc(C)c(Cl)c3)c3ccc(C)cc3c2=O)cc1	96% (inactive)
COc1ccc(-c2cc(C(F)(F)F)nc(SCC(=O)NCC(C)C)n2)cc1OC	137% (inactive)
Cc1ccc(NC(=O)Cn2nc(C)c3nn(-c4ccc(Cl)cc4)c(C)c3c2=O)cc1C	75% (inactive)
O=C(Nc1sc2c(c1C(=O)NCC1CCCO1)CCC2)c1cc(=O)c2ccccc2o1 (stereo not given)	66% (inactive)
N#C/C(=C\c1ccc(-c2ccc(Cl)c(C(=O)O)c2)o1)c1nc2ccccc2[nH]1	55% (active)
Cc1cccc(CNC(=O)c2ccc3c(c2)N(C)CCS3)c1	65% (inactive)
CC(C)(C)OC(=O)N1CCC(c2c(C(=O)NC3CCCCC3)cnn2-c2cccc(F)c2)CC1	128% (inactive)
COC(=O)c1cc2sccc2n1Cc1nc(-c2ccc(C)cc2)oc1C	28% (active)
Cc1ccccc1Cn1c(=O)n(CCCCCC(=O)NCc2ccc3c(c2)OCO3)c(=O)c2sccc21	101% (inactive)
CCOC(=O)C1CCCN(C(=O)c2ccccc2NC(=O)c2nsc3ccccc23)C1 (stereo not given)	130% (inactive)
COc1ccc(-c2[nH]c(-c3ccccc3)nc2SCC(=O)NC2CCCC2)cc1	67% (inactive)
COc1ccccc1CNC(=O)CSc1ncc(S(=O)(=O)c2ccc(C)c(Cl)c2)c(=O)[nH]1	124% (inactive)
O=C(Nc1nnc(S(=O)(=O)N2CCCCCC2)s1)c1cccc(Br)c1	9% (active)
CCC(=O)Nc1ccccc1-c1nc2ccccc2n(CC(=O)c2ccc(C)cc2)c1=O	50% (inactive)
O=C(O)CCCNc1ncnc2ccccc12	92% (inactive)
CCN(CC)CCNC(=O)c1c2c(nc3ccccc13)C(=O)N(C1CCCCC1)C2	94% (inactive)
O=S(=O)(c1ccccc1)n1nc(-c2ccc(Cl)cc2)nc1NCc1ccc(F)cc1	53% (inactive)
COc1ccc(Cl)cc1NS(=O)(=O)c1cc(-c2cc(C)no2)ccc1C	87% (inactive)
COc1ccc(C)c2sc(N(Cc3cccnc3)C(C)=O)nc12	80% (inactive)
CCOC(=O)c1[nH]c2ccccc2c1NC(=O)c1ccccc1OCC	68% (inactive)
CCOCCCNC(=O)C(c1ccccc1)N1Cc2ccccc2C1=O (stereo not given)	96% (inactive)

Compound	survival
O=C(Cn1c(=O)nc(-c2ccccc2)c2ccccc21)Nc1ccc(Cl)cc1F	73% (inactive)
COc1ccccc1NC(=O)C1CCCN(c2nnc(C)c3c(C)n(-c4ccccc4)nc23)C1 (stereo not given)	84% (inactive)
CC1=C(C(=O)OCC2CCCO2)C(c2ccccc2)NC(=O)N1 (stereo not given)	102% (inactive)
Cc1ccc2c(=O)c(C(=O)c3cccc(Cl)c3)cn(CC(=O)Nc3ccc4c(c3)OCCO4)c2n1	80% (inactive)
O=C(NCCCc1nc2ccccc2n1Cc1ccccc1Cl)c1ccco1	66% (inactive)
CC1CCc2nc3ncn(Cc4cccc(F)c4)c(=O)c3cc2C1 (stereo not given)	102% (inactive)
CCc1ccc(Nc2nc3ccccc3nc2NS(=O)(=O)c2ccccc2)cc1	28% (active)
O=C(CN(c1ccc(Cl)c(C(F)(F)F)c1)S(=O)(=O)c1ccccc1)Nc1cccnc1	47% (active)
Cc1ccc(Cl)cc1NC(=O)CCc1c(C)nc2c3cccnc3nn2c1C	103% (inactive)
COc1cc(OC)c(NC(=O)CCc2nc(C3=CCN(Cc4cccc(Cl)c4)CC3)no2)cc1Cl	75% (inactive)
CCOc1ccc(S(=O)(=O)Nc2ccc3oc4c(c3c2)CC(C)CC4)cc1 (stereo not given)	44% (inactive)
CC(C(=O)O)N1C(=O)NC2NC(=O)NC21 (stereo not given)	54% (active)
COc1ccc(NC(=O)CSc2ncc(-c3ccc(Cl)cc3)[nH]2)cc1OC	78% (inactive)
Cc1ccc(OCC(=O)Nc2nnc(SCc3cc(=O)n4cc(C)ccc4n3)s2)cc1	6% (active)
Cc1cccc(C(=O)N2CCc3cc(CNC(=O)c4cc5ccccc5[nH]4)ccc32)c1	81% (inactive)
COc1cc(S(=O)(=O)N2CCCCC2C)c(OC)cc1Cl (stereo not given)	114% (inactive)
COC(=O)C1=C(C)NC(=O)C1(NC(=O)c1cc(OC)c(OC)c(OC)c1)C(F)(F)F (stereo not given)	54% (inactive)
COc1cccc2cc(-c3csc(-c4ccc(Cl)cc4)n3)c(=O)oc12	99% (inactive)
Cc1ccc(NC(=O)C(=O)NCC(c2ccc3c(c2)OCO3)N2CCN(C)CC2)cc1C (stereo not given)	68% (inactive)
CCc1ccc(-n2c(=O)c3c(C)c(C(=O)N(C)C)sc3n(Cc3cccc(C)c3)c2=O)cc1	99% (inactive)
Cc1ccc(C)c(CN2C(=O)c3ccccc3Sc3ccc(C(=O)NCc4ccc5c(c4)OCO5)cc32)c1	89% (inactive)
Cc1nc(SCc2cc(=O)c3cccc(F)c3[nH]2)n[nH]1	94% (inactive)
O=C(CN1C(=O)COc2ccc(S(=O)(=O)N3CCCCCC3)cc21)N1CCN(c2cccc(C(F)(F)F)c2)CC1	61% (active)

Compound	survival
Cc1c(Cl)cccc1NC(=O)c1ccc2c(c1)CCN2S(=O)(=O)c1ccccc1	39% (active)
CCn1cc(C(=O)NCc2ccc(Cl)cc2)c(=O)c2cc(S(=O)(=O)N(C)C3CCCCC3)ccc21	70% (inactive)
Cc1ccc(NC(=O)C2CCC(CNS(=O)(=O)c3cccc4nsnc34)CC2)c(Cl)c1 (stereo not given)	47% (active)
CCOC(=O)c1cc2c(=O)n3ccccc3nc2n(CC(C)C)c1=NC(=O)COc1ccc(Cl)cc1	136% (inactive)
CCOC(=O)c1c(NC(=O)c2ccc(F)cc2)sc2c1CCC(CC)C2 (stereo not given)	9% (active)
COc1ccc(C(=O)Nc2cc3cc(Cl)ccc3oc2=O)cc1OC	73% (inactive)
COc1ccc(-c2cc(C(F)(F)F)nc(SCCC(=O)Nc3ccccc3F)n2)cc1	77% (inactive)
Cc1ccc2c(=O)cc(C(=O)N(Cc3ccc(C(C)(C)C)cc3)C3CCS(=O)(=O)C3)oc2c1 (stereo not given)	35% (active)
COc1cc(OC)cc(C(=O)Nc2cc(-c3nc4ccccc4[nH]3)ccc2C)c1	44% (active)
CCOC(=O)CNC(=O)c1cc2c(=O)n3cccc(C)c3nc2s1	179% (inactive)
CCOC(=O)c1ccc(NC(=O)CSc2c3c(nc4cc(Cl)ccc24)CCCC3)cc1	68% (inactive)
COc1ccc(CCNC(=O)c2csc3c2CCCCC3)c(OC)c1	66% (inactive)
CC(=O)Nc1ccc(NC(=O)c2oc3ccc4c(c3c2C)C(=O)CC(C)(C)O4)cc1	75% (inactive)
COc1cc(OC)c(OC)cc1CNCCSc1nnnn1-c1ccccc1	61% (inactive)
CCOC(=O)CCc1c(C)nc2cc(-c3cc(OC)cc(OC)c3)[nH]n2c1=O	90% (inactive)
CCN(CC)CCOC(=O)c1ccc(Nc2c3c(nc4ccccc24)CCC3)cc1	94% (inactive)
COc1ccc(N2CC(NC(=O)c3ccco3)CC2=O)cc1 (stereo not given)	58% (inactive)
Cc1ccc(CNC(=O)c2ccc3c(c2)N(Cc2cccc(C)c2)C(=O)CS3)cc1	46% (active)
COc1ccc(-c2cc(C(F)(F)F)nc(NCc3ccc(F)cc3)n2)cc1	1% (active)
CCCCCOC(=O)CSc1nc2sc3c(c2c(=O)n1-c1ccccc1)CC(C)(CC)OC3 (stereo not given)	36% (active)
CCCOc1ccc(C2c3c(oc4ccccc4c3=O)C(=O)N2c2nnc(C(C)C)s2)cc1 (stereo not given)	58% (active)
COc1ccc(NC(=O)Cn2cnc3c(oc4ccccc43)c2=O)cc1OC	79% (inactive)
CCS(=O)(=O)N1CCc2cc(C(=O)Nc3cccc(C)c3C)ccc21	80% (inactive)

Compound	survival
Cc1cc(Nc2cccc(Cl)c2)nc2ccc(NC(=O)c3cccc(N(C)C)c3)cc12	106% (inactive)
Cc1cccc(C(c2sc3nc(-c4ccco4)nn3c2O)N2CCN(c3ccccc3F)CC2)c1 (stereo not given)	67% (inactive)
O=C(CC1SC(=NC2CCCCC2)NC1=O)Nc1ccccc1 (stereo not given)	89% (inactive)
CCN(CCCNC(=O)c1cc2c(=O)n(C)c3ccccc3c2s1)c1ccccc1	57% (inactive)
CCCCc1nn2c(C)c(-c3ccc(OCC)cc3)nc2s1	103% (inactive)
N#CC1=C(N)Oc2c(c(=O)oc3ccccc23)C12C(=O)Nc1ccccc12 (stereo not given)	102% (inactive)
CCOC(=O)c1cccc(NC(=O)Nc2c(C)n(C)n(-c3ccccc3)c2=O)c1	94% (inactive)
CCc1c(C)sc2c1CCN(Cc1cccc(OC)c1)C2c1ccccc1 (stereo not given)	60% (inactive)
CCN(CC)C(=O)c1cc(-c2ccccc2)on1	101% (inactive)
Cc1ccc(N2C(=O)C(CC(=O)Nc3ccc(F)cc3)N(CCC3=CCCCC3)C2=O)cc1 (stereo not given)	55% (active)
CCN(c1ccccc1)c1nnc(NC(=O)Nc2cccc(Br)c2)s1	80% (inactive)
O=C(Nc1cccc(F)c1)c1oc2ccccc2c1NC(=O)C12CC3CC(CC(C3)C1)C2	72% (inactive)
COc1ccc(C2=NC(C)(C)N(CC(=O)Nc3ccc(F)c(F)c3)C2=O)cc1	92% (inactive)
CCCC1CC(C)(c2csc(NCC)n2)OC1=O (stereo not given)	71% (active)
O=C(NCc1ccccc1)C(=O)NCC(c1ccc2c(c1)OCO2)N1CCOCC1 (stereo not given)	92% (inactive)
CCOC(=O)c1cc(-c2ccccc2)n(CC(=O)NCc2ccccc2OC)c1C	101% (inactive)
Cc1cccc(NC(=O)c2sc(-n3nc(C)c(CCC(C)C)c3C)nc2C)c1	53% (inactive)
NC(=O)c1ccc(NC(=O)C2CCN(S(=O)(=O)Cc3ccccc3)CC2)cc1	87% (inactive)
N#Cc1ccc(S(=O)(=O)N2CCNCC2)cc1	98% (inactive)
Cc1ccc(OCC(=O)Nc2cccc(-c3nc4ccccc4o3)c2C)cc1C	55% (active)
Cc1ccccc1C(=O)Nc1nnc(S(=O)(=O)N2CCc3ccccc32)s1	95% (inactive)

— PubChem BioAssay AID463173 (ICCB-Longwood Screening Facility, Harvard Medical School, 2010)
